Reference: publication PMC7819943, “Rice protein-binding microarrays: a tool to detect cis-acting elements near promoter regions in rice”
In all, about 35,000 sequences were measured (“fluorescence intensity (a.u.)”: median about 10,000, highest 2% from about 52,000 on). The sample holds the highest values, similar sequences and a random draw of the others, so the mix is not that of the screen.

These sequences were tested against T1, OsWOX13 (Oryza sativa, UniProt Q5QMM3 1-267) (assay: protein-binding microarray (RPBM); PBS, 2% BSA, 51.3 ng/ul salmon testes DNA, 50 uM zinc acetate, 200 nM TF, 25 C, 1 h; high values mean tight binding). Conditions: protein: recombinant; tags: N-terminal polyhistidine and DsRed monomer fusion (pET32a); label: CyDye5-dUTP incorporated in the synthesized complementary strand; 3' TTTTT single-stranded linker to array surface; dsDNA, one strand shown.
T1 sequence: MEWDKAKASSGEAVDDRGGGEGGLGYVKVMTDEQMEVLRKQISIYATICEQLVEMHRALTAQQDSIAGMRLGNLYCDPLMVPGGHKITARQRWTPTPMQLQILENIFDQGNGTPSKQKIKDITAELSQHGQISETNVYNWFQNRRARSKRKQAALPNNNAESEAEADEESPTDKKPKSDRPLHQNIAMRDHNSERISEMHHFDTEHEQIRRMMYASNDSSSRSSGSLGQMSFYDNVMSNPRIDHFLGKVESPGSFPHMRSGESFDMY
Procedure, shortened: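 In PBS with 2% BSA, salmon testes DNA and 50 µM zinc acetate, 200 nM protein was incubated on a custom Agilent array at 25 °C for 1 h and then washed off. The array had been made double-stranded by primer extension with Cy5-dUTP and blocked with 2% BSA. The proteins were transcription factors fused N-terminally to polyhistidine and DsRed, expressed in E. coli BL21-CodonPlus and purified on Ni–NTA. The binding signal is per-feature fluorescence intensity (arbitrary units) from an Axon 4000B scanner.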
“TTAGCGTCTAATTATAGGATTATTTATGATAATATTCGTCCGGAGTCACCTAGTGCAG” was tested, and the binding signal was 5680 fluorescence intensity (a.u.). With “CTAAACACGTTGATGGGCCTGAATGGAGGAAGCCCATCGACGGAGTCACCTAGTGCAG” the binding signal was 3790 fluorescence intensity (a.u.). For “TGTAATCTATCAAGAATCCATTACTGAGACACAAATGCATCGGAGTCACCTAGTGCAG”, the binding signal was 4280 fluorescence intensity (a.u.). In the case of “TAAAATTAAATTTACAAGGGTTAATTCGCGAGTAATAACGCGGAGTCACCTAGTGCAG”, the binding signal is reported as 12300 fluorescence intensity (a.u.). In the case of “CTGCCTGTAAATTTCTGTGATTTGATGTTTGCCTCTGTTGCGGAGTCACCTAGTGCAG”, the binding signal is reported as 11300 fluorescence intensity (a.u.). With “GCTTAAATTAATATACCTGAACCGGCGAGCATTTAAATTTCGGAGTCACCTAGTGCAG” the binding signal was 5370 fluorescence intensity (a.u.). For “GAACTAGCTTAATTAAACCACAATTAGAATATATGTAGGACGGAGTCACCTAGTGCAG”, the binding signal was 3750 fluorescence intensity (a.u.). With “ATTAAGTCTAATTAATCTGTTATTAGCAAATGTTTACTGTCGGAGTCACCTAGTGCAG” the binding signal was 11100 fluorescence intensity (a.u.). “ACCCTCATCTCTTCTCCTGATTGAATTGTCTTCCTCAACCCGGAGTCACCTAGTGCAG” was tested, and the binding signal was 30400 fluorescence intensity (a.u.). In the case of “ACTTGATTGAAATCGAAGCATCTGTTTTCGCGTGTTTGAGCGGAGTCACCTAGTGCAG”, the binding signal is reported as 59900 fluorescence intensity (a.u.). “TAGATGAGTTAAATATAATTATTTGTATGTTTTAATAAATCGGAGTCACCTAGTGCAG” was tested, and the binding signal was 3630 fluorescence intensity (a.u.). In the case of “GCTATTAGATTGACTATATATGAATTGGAGCTAGTAGTTGCGGAGTCACCTAGTGCAG”, the binding signal is reported as 42900 fluorescence intensity (a.u.). “AACACATTGGATTGATTGATCTGTCGCGGAACAGATTGACCGGAGTCACCTAGTGCAG” was tested, and the binding signal was 52300 fluorescence intensity (a.u.). With “TATATTTAATTATTGATTTGATGTAACCAATTTAGTATTACGGAGTCACCTAGTGCAG” the binding signal was 23400 fluorescence intensity (a.u.). “ACTTGCATGCTTAATTGATTTAGTTGGTGACCTTATATCTCGGAGTCACCTAGTGCAG” was tested, and the binding signal was 37800 fluorescence intensity (a.u.). “CCAATGATTGATCGATTTCTCTCCATACGCCGTGTGCCAACGGAGTCACCTAGTGCAG” was tested, and the binding signal was 59700 fluorescence intensity (a.u.). In the case of “AGTCTAATTGAGTGATTGTATACATGTTCAATGTTCATGGCGGAGTCACCTAGTGCAG”, the binding signal is reported as 65300 fluorescence intensity (a.u.). For “GCAGCTGACAGATGGAGGGATGTTCAGGATGTCCGGAGAACGGAGTCACCTAGTGCAG”, the binding signal was 3250 fluorescence intensity (a.u.). With “GATCGATTTGGTTTTGTTGATTTGATCTGGCCGGACAAGGCGGAGTCACCTAGTGCAG” the binding signal was 3980 fluorescence intensity (a.u.). With “AGCTGCATATATTGATTGACAGGTGTACCGATTCCTTATGCGGAGTCACCTAGTGCAG” the binding signal was 54400 fluorescence intensity (a.u.). For “ATTTAAATCATCATCTATAGTCAATCTAATAGCTCACTCACGGAGTCACCTAGTGCAG”, the binding signal was 8910 fluorescence intensity (a.u.). For “TACACTGATTAGTGGATGATGATATAGTATCTTTGTATGTCGGAGTCACCTAGTGCAG”, the binding signal was 45600 fluorescence intensity (a.u.). In the case of “TCCACAGATTGAGGAATCCGAGCAACAAATATCCTAGTAGCGGAGTCACCTAGTGCAG”, the binding signal is reported as 11900 fluorescence intensity (a.u.).
